Most compounds without a hit are left out; they make up all but 2.8% or so of the library.
KDM5B inh – inhibitors of human KDM5B histone demethylase | Potency, µM (doses to about 57.7 µM), most hits filed as inhibitors | AID 1347165 | KDM5B demethylase, FDH-coupled NADH fluorescence (FDH is formaldehyde dehydrogenase) | Q9UGL1 | 2.6% of 220,000 active; active = well fitted inhibition curve with a large enough effect; inconclusive = small, poorly fitted or top-dose-only effect; inactive = no such curve, though single readings can be large or run the other way; also: potency is read from the fitted curve at half-maximal effect; 0% is about no effect; nearly all actives have a fitted effect of over 70% in size
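Here, H3K4me3 peptide (12.5 µM in substrate mix) is demethylated by KDM5BΔAP, 200 nM final, after 10 min compound exposure. Formaldehyde product is coupled through FDH (0.25 U/mL in mix) to NADH fluorescence; 30-min ΔRFU feeds dose-response curves.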
IP6K1 inh – inhibitors of human IP6K1. Q92551. IP6K1 kinase, ADP-Glo luminescence, 2 h; active compounds read low. activity change, % (series mostly up to about 58 µM). 0.81% of 140,000 active; in the data active = activity change below about -25%; also: % is scaled to controls: 0 for no effect and ±100 for the full control effect
Target sequence (Q92551 whole entry, looked up): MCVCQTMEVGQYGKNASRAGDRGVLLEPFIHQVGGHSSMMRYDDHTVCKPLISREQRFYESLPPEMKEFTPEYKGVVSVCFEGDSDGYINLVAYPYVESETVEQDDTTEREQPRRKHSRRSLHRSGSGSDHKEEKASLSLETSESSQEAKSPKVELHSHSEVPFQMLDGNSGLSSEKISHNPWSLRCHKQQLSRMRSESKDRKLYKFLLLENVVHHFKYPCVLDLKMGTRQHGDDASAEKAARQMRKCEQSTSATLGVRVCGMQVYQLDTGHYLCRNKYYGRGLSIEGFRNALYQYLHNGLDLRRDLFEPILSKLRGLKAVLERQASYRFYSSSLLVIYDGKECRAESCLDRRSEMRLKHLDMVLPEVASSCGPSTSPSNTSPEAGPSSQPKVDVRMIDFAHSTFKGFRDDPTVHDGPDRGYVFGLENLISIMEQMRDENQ
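ADP-Glo luminescence measures ADP made by human IP6K1 during a 2 h RT reaction with ATP/IP6 (mix at 1.3 mM/130 uM); top library doses 57.5 and 19.1 uM final.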
* = called active by the depositor; i = inactive; u = inconclusive; x = no result given.

SMILES	KDM5B inh	IP6K1 inh
NC(=O)Nc1ccc(NC(=O)c2nccnc2N)cc1	i	x
CNC(=O)c1cccc(-c2cnc(Nc3ccc(Cl)cn3)c3c2CCO3)c1	u	-21.1
COc1ncccc1-c1cc(-c2ccccc2)nc2c(C)noc12	u	3.8
CC(=O)NC(CO)C(=O)N1CCc2onc(-c3cccc4ccccc34)c2C1 (stereo not drawn)	31.6µM*	3.7
CNC(=O)c1cc(-c2cnn(C)c2)cc2c1OCCN2Cc1cccnc1	39.8µM*	-10.8
O=C([C@@H]1C[C@H](F)CN1C(=O)Nc1cccc(F)c1)N1CCOCC1	i	8.3
CCN(CC)CCNC(=O)Cn1c(C)cc2ccccc21	i	x
Cc1ccc(C(=O)NC2CCN(c3cc(-c4cccs4)[nH]n3)C2)cc1F (stereo not drawn)	3.98µM*	0.5
O=C(c1ccncc1)N1CCCC(c2nnc3n2CCNC3)C1 (stereo not drawn)	u	4.1
c1ccc2c(CCNc3ccc(Nc4ccncc4)cc3)c[nH]c2c1	x	23.3
Cc1ccc2c(CSc3nnnn3-c3ccc(Cl)cc3)cc(=O)oc2c1	i	x
C=CCN1CCN(C(=O)c2cc3ccccc3oc2=O)CC1	i	x
Cc1ccc(Nc2ccnc(N3CCC(N[S+](=O)([O-])c4ccc(C)cc4)CC3)n2)cc1	x	-5.2
COCCCNc1nc(-c2c(C)noc2C)cc2cc(CN(C)C)oc12	i	-9.2
COc1ccc(CCNC(=O)C23CC4CC(CC(C4)C2)C3)cc1	i	x
CC(C)Cc1nc2nccc(-c3cccs3)n2n1	25.1µM*	1.6
Cc1cc(C)n2nc(C(=O)NCC3COc4ccccc4C3)cc2n1 (stereo not drawn)	22.4µM*	14.7
Cc1ccc(-c2noc(-c3cccnc3NC(C)c3ccc(C)cc3)n2)cc1 (stereo not drawn)	i	x
CNC(=O)c1cc(C)nc2onc(C3CCN(C(=O)c4cccc(Cl)c4)C3)c12 (stereo not drawn)	x	-3.3
Cc1ccccc1C(=O)N1CCC(N2CCCCCC2=O)CC1	20µM*	8.6
O=C(NCCCN1CCCCC1)c1cn2ccnc(-c3ccccc3)c2n1	u	22.4
Cc1ccc(OCC(=O)N2CC(c3nnc(-c4ccc(C)cc4)o3)C3(CCOCC3)C2)cc1 (stereo not drawn)	i	9.6
CC(C)c1nc(CNC(=O)c2ccc(N3CCCC(C(N)=O)C3)nc2)no1 (stereo not drawn)	i	8.0
COc1ccc(-c2nc(-c3cc(C(F)(F)F)cc(C(F)(F)F)c3)n(Cc3ccc(C(N)=O)cc3)c2-c2ccc(OC)cc2)cc1	x	-3.3
COCCn1c(C)nnc1-c1cc(-c2ccc(OC)c(OC)c2)ccn1	31.6µM*	-8.9
SMILES	KDM5B inh	IP6K1 inh
COC1CCCOC12CCN(C(=O)CCn1c(C)nc3ccccc31)CC2 (stereo not drawn)	i	3.9
Cc1ccc2c(C(=O)N3CCN(C4CCCCC4)CC3)cc(NC(=O)C(C)C)cc2n1	11.2µM*	7.9
CC[C@@H]1[C@H](NC(=O)c2cccc(N3CCS(=O)(=O)CC3)c2)[C@@H]2CCO[C@H]12	22.4µM*	-9.9
COc1cc2c(cc1OC)C(C[C@H]1CN(S(=O)(=O)c3ccc(Cl)cc3)CC[C@H]1CC(=O)O)=NCC2	28.2µM*	12.6
O[C@@H]1C[C@@H](c2nnc3n2CCN(Cc2cccc4[nH]ccc24)C3)N(Cc2ccccc2)C1	25.1µM*	14.2
O=C(O)CCC1CCCN(S(=O)(=O)c2ccccc2)C1 (stereo not drawn)	i	19.9
COc1ccc(-c2ccc3ncc(Nc4cc(F)ccc4OC)n3n2)cn1	i	-15.2
Cc1ccc(CN2CC[C@@H]3[C@H]2C(=O)NC[C@H](CCC(=O)N2CCN(c4ccccn4)CC2)N3C)cc1	31.6µM*	3.8
O=C(NCC(F)(F)F)C1CCN(c2nc3ncccc3o2)CC1	x	16.1
O=C1CC(c2noc(-c3ccc(F)cc3)n2)CN1c1ccc(Cl)cc1 (stereo not drawn)	u	15.3
N#Cc1ccccc1CN1CCCC1	i	x
Cc1nc2scc(CC(=O)Nc3ccc(F)cc3)n2c(=O)c1-c1cc(C)n(-c2ccccc2F)n1	u	23.6
Cc1ccc(C(=O)NCc2nnc3c(-c4nc(C5CC5)no4)cccn23)cc1F	u	7.2
O=C(Cc1ccccc1)Nc1sc2c(c1C(=O)Nc1ccccc1)CCCCC2	u	6.8
O=C(CCNc1c(-c2cccc(F)c2)nc2cnccn12)NCc1ccccc1F	28.2µM*	4.0
CC(C)c1nc(CNC(=O)c2ccc(NC3CCCCC3)nc2)no1	22.4µM*	16.0
Cc1csc(Nc2ccc3c(n2)CN(C)C(=O)CO3)n1	i	-14.2
COc1ccc(-c2ccc3c(c2)C(=O)N2CCN(C(=O)NC4CCCCC4)C[C@@H]2C(=O)N3)cc1	u	2.4
CNC(=O)c1cc(-c2ccc(O)c(F)c2)cc2c1OCCN2Cc1cccnc1	28.2µM*	-7.1

Compound activity as filed in PubChem BioAssay.
